Consider 91 compounds from PubChem BioAssay AID1645855 (Buhrlage Lab, Dana-Farber Cancer Institute and Novartis …, 2021).

In general, inhibition refers to the drop in the measured response relative to a control, in per cent.

Structures are written as SMILES. Among all 47,000 compounds or so, about 3,100 (6.6%) were called active. The sample as a whole holds a higher share of actives than the screen did. Values without a mark were called inactive. Cut-off read from the data, not from the text of the source: active = inhibition above about 30%; inactive = the rest.

Ubiquitin carboxyl-terminal hydrolase 17-like protein 5 (Homo sapiens), sequence (A8MUK1 whole entry, looked up): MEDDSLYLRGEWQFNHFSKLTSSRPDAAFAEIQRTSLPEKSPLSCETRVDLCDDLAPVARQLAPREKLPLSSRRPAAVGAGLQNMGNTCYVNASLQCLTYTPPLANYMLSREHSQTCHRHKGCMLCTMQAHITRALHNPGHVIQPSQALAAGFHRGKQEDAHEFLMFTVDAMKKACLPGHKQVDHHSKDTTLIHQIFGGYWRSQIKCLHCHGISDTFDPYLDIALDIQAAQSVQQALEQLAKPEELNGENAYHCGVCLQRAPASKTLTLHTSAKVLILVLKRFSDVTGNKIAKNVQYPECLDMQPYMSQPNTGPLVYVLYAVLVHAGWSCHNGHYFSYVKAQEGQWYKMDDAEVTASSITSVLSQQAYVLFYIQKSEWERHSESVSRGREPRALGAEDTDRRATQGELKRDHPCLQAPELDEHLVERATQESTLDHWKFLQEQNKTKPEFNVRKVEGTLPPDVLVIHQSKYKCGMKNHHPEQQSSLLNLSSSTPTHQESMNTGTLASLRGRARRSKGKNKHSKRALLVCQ

The assay concerns the target Ubiquitin carboxyl-terminal hydrolase 17-like protein 5 (Homo sapiens) (UniProt A8MUK1). Nature of the assay: blocks human USP17 ubiquitin-rhodamine cleavage (AID 1645855). To be noted: purified USP17, Ub-rhodamine cleavage fluorescence, 3 h; at 50 µM; stronger effect = higher value.
With `CCCCCCSc1ncnc2c1sc1nc(-c3ccccc3)c3c(c12)CC(C)(C)OC3`, the inhibition was 3.28%.
For `CC(C)C(=O)Nc1nc2cc(NS(=O)(=O)c3ccccc3)ccc2s1` the value was 4.36%; for `COc1ccc(-c2noc(-c3ccc(N(C)Cc4ccco4)nn3)n2)cc1`, 30.7% (active); for `O=C(NCc1ccccc1)c1cc(-c2ccncc2)n[nH]1`, -3.2%.
Regarding `CC(C)c1nnc(NC(=O)C2CC(=O)N(CCc3ccc(F)cc3)C2)s1` (stereo unspecified), the inhibition is 5.74%.
To `O=C(NCCc1ccccc1)N1CC[C@@H]2CN(Cc3cccnc3)S(=O)(=O)[C@@H]2CC1` belongs -8.52%.
In the case of `Cc1nnc(C(=O)Nc2ccc(C(=O)NCc3ccccc3C)cc2)s1`, the inhibition was 68.1% (active).
On to `N#Cc1cccc(NC(=O)COC(=O)c2cc3ccccc3oc2=O)c1`, for which the inhibition is 3.87%.
Regarding `O=C(Nc1ccc(F)cc1F)c1cnn2c3c(cnc12)CCCCC3`, the inhibition is -3.64%.
For `Cc1cc(OCC(=O)Oc2ccc(-n3cnnn3)cc2)cc(C)c1Cl` the value was -0.253%; for `COc1cc(O)sc1C=Nc1ccc(Oc2ccccc2)cc1`, 9.93%; for `O=C(Nc1ccc(-c2nc3cccnc3s2)cc1)C(c1ccccc1)c1ccccc1`, -146%.
To `O=C(Cn1cc(S(=O)(=O)Cc2ccccc2Cl)c2ccccc21)N1CCCCCC1` belongs 42% (active); to `COc1ccc(CC(=O)Nc2cnc(-c3ccccc3)nc2)cc1`, 2.89%.
`O=C(NCc1ccccc1)c1nc[nH]c1C(=O)NCc1cccc(C(F)(F)F)c1`: the inhibition is -0.00262%.
As for `Cc1ccc(NC(=O)CCn2cnc3c2c(=O)n(C)c(=O)n3C)cc1`, the inhibition was -13%.
As for `O=C(CSc1ncnc2nc[nH]c12)NC1CCCCC1`, the inhibition was -12.5%.
For `O=C(NCCC1=CCCCC1)c1ccc(-c2noc(-c3ccccc3)n2)s1` the value was 2.81%; for `COc1ccc(CCNC(=O)CSc2cn(CCNC(=O)c3ccccc3C)c3ccccc23)cc1OC`, 18.8%.
To `CC(CCc1ccccc1)NC(=O)COC(=O)c1ccc2[nH]c3c(c2c1)CCCC3` (stereo unspecified) belongs 15.2%.
For `COc1cccc(-c2nnc(-c3ccccc3NS(=O)(=O)c3ccc(C)cc3)o2)c1` the value was 15.5%; for `COc1ccc(NC(=O)C2=C(C)Nc3ncnn3C2c2cccc(OCc3ccc(F)cc3)c2)c(OC)c1` (stereo unspecified), 51.9% (active); for `CCCNC(=O)c1ccc(Nc2cc(C)nc3nc(-c4cccnc4)nn23)cc1`, 7.85%.
For `O=S(=O)(Nc1ccc(Cc2ccncc2)cc1)c1ccc2c(c1)OCCO2`, the inhibition is 3.72%.
Regarding `Cc1cnc(N2CC[C@@H]3[C@@H](CO[C@@H]3CNS(C)(=O)=O)C2)nc1`, the inhibition was -4.98%.
For `Cc1cccc(CNC(=O)C2CCN(c3cnc4nccnc4c3)CC2)c1` the value was -128%; for `O=C(Cn1c(=O)n(Cc2ccc3c(c2)OCO3)c(=O)c2cccnc21)Nc1ccc(F)cc1`, 14.6%; for `CC1CCN(C(=O)CSc2ccc3nnc(-c4cccc(F)c4)n3n2)CC1`, -2.06%.
With `CC1CCc2c(cnc3c(C(=O)NCCc4ccccc4)cnn23)C1` (stereo unspecified), the inhibition was -1.68%.
To `C[C@H](NC(=O)c1ccc2c(c1)OCO2)c1nc2cc(-c3ccc(F)cc3)ncn2n1` belongs 35% (active); to `Cc1c(Cl)cccc1NC(=O)C(=O)c1cn(CC(=O)N2CCOCC2)c2ccccc12`, -0.359%.
For `CCn1nccc1C1CCCN1C(=O)Nc1ccc(Cl)cc1` (stereo unspecified) the value was 1.51%.
For the compound `COc1ccc(NC(=O)c2sc(N3CCOCC3)nc2-c2ccccc2)c(OC)c1`, the inhibition is 52.7% (active).
For `O=C(COC(=O)C1CCN(S(=O)(=O)c2c(Cl)cccc2Cl)CC1)Nc1ccc2c(c1)CCC2`, the inhibition is 0.533%.
Take `COc1ccc(CN=C2NS(=O)(=O)C(c3ccc(F)cc3)=C2C)cc1OC`: the inhibition is 66.4% (active).
Take `Cc1nn(-c2ccc(F)cc2)c(C)c1S(=O)(=O)NCc1ccc2c(c1)OCO2`: the inhibition was -23%.
For `CCc1nc(=O)c2ccccc2n1C1=CCN(Cc2cn(C)nc2C)CC1` the value was 4.86%.
For `COc1ccc(C(=O)NCC(=O)Nc2nc3ccccc3[nH]2)c(C)c1` the value was 46.9% (active); for `COc1ccccc1CNCc1c(C(=O)O)c(C)n(-c2ccccc2)c1C`, 6.79%; for `OCc1cc2c([nH]c3ccccc32)c([C@@H](O)CO)n1`, -4.94%.
To `CC1CCN(c2ncc3c(n2)CCC(C(=O)NC(C)c2cccnc2)C3)CC1` (stereo unspecified) belongs -33.2%; to `O=C(CCCC1=NS(=O)(=O)c2ccccc2N1)Nc1ccc(C(=O)O)cc1`, 25.1%.
On to `CN(C(=O)c1ncccn1)[C@H]1CC[C@@]2(C)C[C@H](c3ccccc3)C[C@](C)(O2)[C@@H]1O`, for which the inhibition was 3.44%.
For `O=c1[nH]c(-c2ccccn2)nc2c1CCN(Cc1cnn(-c3ccc(F)cc3)c1)C2` the value was 43.5% (active).
`CCOc1ccccc1NC(=O)Cn1c(=O)n(-c2ncccc2C(=O)OC)c(=O)c2cccnc21`: the inhibition is -0.0478%.
Turning to `COC(=O)c1ccc(CN2CCN(c3cnn4cnnc4c3)CC2)cc1`, the inhibition is 0.152%.
To `CCOC(=O)c1cnn(-c2ncc(C(=O)OC)c(C(F)(F)F)n2)c1C(F)(F)F` belongs 3.18%.
To `Cc1nc(-c2cccc(NC(=O)C3CCN(c4ccccc4)C3=O)c2)no1` (stereo unspecified) belongs 52.3% (active); to `CCN(CC)c1ccc2ccc(C(=O)NCCc3ccccn3)cn12`, -61.8%.
As to `COc1ccc(NC(=O)CSc2ncccc2C(=O)N2CCC(Cc3ccccc3)CC2)cc1OC`, the inhibition was 11%.
To `Cc1nnc(-c2cn(CC(=O)NC3CCCCC3)c3ccccc23)o1` belongs 6.87%.
To `Oc1cccc2nc3c(O)cccc3nc12` belongs 96.1% (active); to `O=C(NCc1ccc2c(c1)OCO2)C1=CCN(Cc2ccccc2)CC1`, -28.1%.
On to `CCc1ccc(NC(=O)Cn2cnc(S(=O)(=O)N3CCOCC3)c2)cc1`, for which the inhibition is 24.3%.
For `Cc1ccc(S(=O)(=O)NC2=NC(c3ccccc3)c3cc(Cl)ccc3N2)cc1` (stereo unspecified) the value was 10.4%.
For `O=C(Cc1csc(NC(=O)c2ccc(=O)[nH]c2)n1)NCc1ccco1` the value was -18.1%; for `CCC(CC)C(=O)N1CCC(c2nc3c(nnn3Cc3ccccc3)c(=O)[nH]2)CC1`, 14.7%.
For `COc1c(O)c2c(=O)cc(OC)c3c4c(OC)cc(=O)c5c(O)c(OC)c(CC(C)OC(=O)c6ccccc6)c(c(c1CC(C)OC(=O)Oc1ccc(O)cc1)c23)c54` (stereo unspecified) the value was 39.4% (active); for `CCN1CCN(c2nc(F)c3c(c2F)S(=O)(=O)CCN3CC2CCCO2)CC1` (stereo unspecified), 16.6%.
For `O=C(NCCc1c[nH]c2ccccc12)c1cc2cc(Cl)ccc2o1`, the inhibition was 23%.
To `O=c1c2[nH]c3ccc(Cl)cc3c2ncn1Cc1cccnc1` belongs -5.96%; to `CNC(=O)c1cnn2c(C3CCCN(c4ncccn4)C3)ccnc12` (stereo unspecified), 2.6%; to `Cc1sc(NC(=O)c2ccc(S(=O)(=O)N(C)CC3CCCO3)cc2)c(C(N)=O)c1C` (stereo unspecified), 40.5% (active).
Take `O=C(O)c1ccc(-n2cc(-c3cnccn3)cn2)cc1`: the inhibition was 1.05%.
For `COc1ccc(-c2nnc(-c3cccc(S(=O)(=O)N4CCCC4)c3)o2)cc1` the value was 13.3%.
For `COc1ccc(CNC(=O)c2[nH]nc3c2CCc2ccccc2-3)cc1` the value was 67.3% (active).
Regarding `COc1cnc(-c2ccccn2)nc1Sc1ccc(Cl)cc1Cl`, the inhibition is -0.938%.
As to `c1cc2c(cc1-c1nn[nH]n1)OCO2`, the inhibition is -14.4%.
To `Cc1ccc(-c2n[nH]c3c2CN(S(=O)(=O)C2CC2)CC3)cc1` belongs -2.42%; to `CCS(=O)(=O)n1nc(NCc2ccccc2)nc1NCc1ccccc1`, 1.97%.
To `CCOC(=O)c1cc2c(ccn2-c2ccc(F)cc2)n1Cc1ncc(C)c(OC)c1C` belongs -32%.
As for `O=C1N[C@H]2OCCC[C@H]2[C@H](c2ccccc2C(=O)O)N1`, the inhibition was -6.46%.
With `CC1Oc2ccc(NC(=O)c3ccc4c(c3)CCC4)cc2NC1=O` (stereo unspecified), the inhibition is -11%.
For `CC1CCN(c2nc(F)c3c(c2F)S(=O)(=O)CCN3Cc2cccnc2)CC1` the value was 50.9% (active).
Take `COc1ccccc1C(=O)Nc1cccc(Oc2ccccc2)c1`: the inhibition was 12.6%.
For `COc1ccc(-c2cc(=O)oc3c(C)c(OCc4ccccc4F)ccc23)cc1` the value was 49.1% (active); for `O=C(CN1CCN(c2ccccc2)CC1)c1ccccc1`, -12.9%.
Turning to `CC(C)OC(=O)c1cc2c(ccn2-c2ccc(F)cc2)n1Cc1ccccn1`, the inhibition was 9.79%.
`Cc1cc(N2CCOCC2)nc2ccc(NC(=O)CCC(=O)N3CCN(c4ccccn4)CC3)cc12`: the inhibition is -15.4%.
To `COc1ccccc1CN1C(=O)c2cc3occc3n2CC1(C)C(=O)NC1CCCCC1` (stereo unspecified) belongs 6.42%; to `Cc1ccc2cc(CNc3ccccc3)c(=O)n(CC(=O)Nc3ccccc3C)c2c1`, 84.2% (active).
To `CC1=C(c2ccc(Cl)cc2)S(=O)(=O)NC1=NCC(=O)NC1CCCC1` belongs 20.9%.
To `COc1cccc(C(=O)NCc2ccc(-c3nc4cnccc4o3)cc2)c1` belongs 25.2%; to `Cc1ccc(C)c(N2CCN(C(=O)CCC(=O)Nc3ccc4nc(N5CCN(C)CC5)cc(C)c4c3)CC2)c1`, -11.5%; to `Cc1ccc(C(=O)N(Cc2cc(=O)[nH]c3ccccc23)C(C)C)cc1F`, 0.00655%.
For `Cc1ccc(-c2cc(C(F)F)n3ncc(C(=O)NCC(C)C)c3n2)cc1`, the inhibition is 36.6% (active).
For the compound `CCC(C(=O)Nc1cc(=O)[nH]c2nc(CCc3ccccc3)nn12)c1ccccc1` (stereo unspecified), the inhibition was 2.97%.
To `COc1ccc(-c2cc(C(=O)Nc3cccc(C)c3C)c3ccccc3n2)cc1OC` belongs -1.61%; to `Cc1cc(C)nc(N(C(=O)C2CC2)c2ccc(OC(F)(F)F)cc2)n1`, 1.83%; to `Cc1nn(-c2cccc(F)c2)c2c1c(C)c(CCC(=O)NCc1ccccn1)c(=O)n2C`, 32.6% (active).
For `CN1CCn2c(-c3cccnc3)cnc2C12CCN(Cc1cccnc1)CC2` the value was -23.9%.
